Test results published in PubChem BioAssay (EPA / NIEHS).
Calls of active or inactive are those of the source. How the source made its calls: active means hit-call score of the fitted dose curve at least 0.9, where 1 is the maximum; inactive means score below 0.9.

Legend:
[1] = read-out: Interleukin-6 (IL6), IL6 (gene 3569); test: BSK_CASM3C_IL6: BioMAP Diversity Plus: CASM3C Assay for Interleukin-6 (IL6) Biomarker Activity for (AID 2283040); settings: primary human coronary artery smooth muscle cells; actives raise or lower the signal
[2] = read-out: Tissue plasminogen activator (tPA), PLAT (gene 5327); test: BSK_BE3C_tPA: BioMAP Diversity Plus: BE3C Assay for Tissue plasminogen activator (tPA) Biomarker Activity (AID 2283041); settings: primary human bronchial epithelial cells; actives raise or lower the signal
Summary of the method: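 tPA measured by ELISA 24 h after dosing human primary bronchial epithelial cells (BE3C system). Changes in either direction were fitted against DMSO. Parallel cultures were stained with SRB to flag overt cytotoxicity.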

[3] = read-out: Interleukin-8 (IL8), CXCL8 (gene 3576); test: BSK_CASM3C_IL8: BioMAP Diversity Plus: CASM3C Assay for Interleukin-8 (IL8) Biomarker Activity (AID 2283042); settings: primary human coronary artery smooth muscle cells; actives raise or lower the signal;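 further: IL-8 protein level quantified by ELISA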
[4] = read-out: Human Leukocyte Antigen - DR isotype (HLADR), HLA-DRA (gene 3122); test: BSK_CASM3C_HLADR: BioMAP Diversity Plus: CASM3C Assay for Human Leukocyte Antigen - DR isotype (HLADR) Biomarker Activity (AID 2283043); settings: primary human coronary artery smooth muscle cells; actives raise or lower the signal;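 further: cell-surface HLA-DR protein level quantified by ELISA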
[5] = read-out: Macrophage colony-stimulating factor (MCSF), CSF1 (gene 1435); test: BSK_CASM3C_MCSF: BioMAP Diversity Plus: CASM3C Assay for Macrophage colony-stimulating factor (MCSF) Biomarker Activity (AID 2283044); settings: primary human coronary artery smooth muscle cells; actives raise or lower the signal;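 further: M-CSF protein amount quantified by ELISA after 24 h exposure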
[6] = read-out: Low-density lipoprotein receptor (LDLR), LDLR (gene 3949); test: BSK_CASM3C_LDLR: BioMAP Diversity Plus: CASM3C Assay for Low-density lipoprotein receptor (LDLR) Biomarker Activity (AID 2283045); settings: primary human coronary artery smooth muscle cells; actives raise or lower the signal;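 further: LDLR protein level on the cell surface quantified by ELISA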
[7] = read-out: Monocyte Chemoattractant Protein-1 (MCP1), CCL2 (gene 6347); test: BSK_CASM3C_MCP1: BioMAP Diversity Plus: CASM3C Assay for Monocyte Chemoattractant Protein-1 (MCP1) Biomarker Activity (AID 2283046); settings: primary human coronary artery smooth muscle cells; actives raise or lower the signal;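 further: MCP-1 level quantified by ELISA 24 h after dosing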
[8] = BSK_CASM3C_Proliferation: Cell Proliferation Assessment in the BioMAP Diversity Plus: CASM3C Assay (AID 2283047); settings: primary human coronary artery smooth muscle cells;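 further: sulforhodamine B total protein stain as relative cell number at 560 nm; sub-confluent cells exposed 48 h before staining; fitted both ways against DMSO so gain or loss of cell number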
[9] = read-out: Monokine induced gamma interferon (MIG), CXCL9 (gene 4283); test: BSK_CASM3C_MIG: BioMAP Diversity Plus: CASM3C Assay for Monokine induced gamma interferon (MIG) Biomarker Activity (AID 2283048); settings: primary human coronary artery smooth muscle cells; actives raise or lower the signal;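 further: MIG protein level measured by ELISA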
[10] = read-out: serum amyloid A (SAA), SAA1 (gene 6288); test: BSK_CASM3C_SAA: BioMAP Diversity Plus: CASM3C Assay for serum amyloid A (SAA) Biomarker Activity (AID 2283049); settings: primary human coronary artery smooth muscle cells; actives raise or lower the signal;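 further: SAA protein level quantified by ELISA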

Measured: AC50

CC(C)(C)CC(C)(C)c1ccc(O)c(-n2nc3ccccc3n2)c1
active: [4] 15.7 µM | [5] 28.8 µM | [6] 20 µM | [8] 29.8 µM | [10] 32.4 µM
inactive: [1] | [2] | [3] | [7] | [9]

CCCCCCCC(=O)O
inactive: [1] | [3] | [4] | [5] | [6] | [7] | [8] | [9] | [10]

CCCOC(=O)c1ccc(O)cc1
inactive: [1] | [3] | [4] | [5] | [6] | [7] | [8] | [9] | [10]

CCCCCCCCCCCCCCCS(=O)(=O)Oc1ccccc1
inactive: [1] | [3] | [4] | [5] | [6] | [7] | [8] | [9] | [10]

Cc1cc(CCN2CCN(c3nsc4ccccc34)CC2)cc2c1NC(=O)CC2(C)C
active: [2] 25.8 µM | [3] 35.4 µM | [4] 28.5 µM | [5] 36.1 µM | [6] 33.4 µM | [7] 37.1 µM | [8] 29.8 µM | [9] 37.1 µM | [10] 31.5 µM

CCCCCCCCCCCCCC[N+](C)(C)C
active: [1] 9.39 µM | [3] 10.8 µM | [4] 5.99 µM | [5] 4.57 µM | [6] 8.07 µM | [7] 5.83 µM | [8] 5.31 µM | [9] 11.8 µM | [10] 2.89 µM

CC(=O)CC(C)(C)O
inactive: [1] | [3] | [4] | [5] | [6] | [7] | [8] | [9] | [10]

CC[C@H](C)[C@@H](C(=O)O)n1sc2ccccc2c1=O
inactive: [1] | [3] | [4] | [5] | [6] | [7] | [8] | [9] | [10]

CCN(CC)CCNc1ccc(CNC=O)c2sc3ccc(OC)cc3c(=O)c12
active: [1] 20 µM | [3] 35.6 µM | [4] 12.3 µM | [5] 25.9 µM | [7] 26.9 µM | [8] 20 µM | [10] 20.3 µM
inactive: [6] | [9]

CCCCOCCO
inactive: [1] | [3] | [4] | [5] | [6] | [7] | [8] | [9] | [10]

NCC(F)(F)C(F)(F)C(F)(F)C(F)(F)C(F)(F)C(F)(F)C(F)(F)F
inactive: [1] | [3] | [4] | [5] | [6] | [7] | [8] | [9] | [10]

CCc1ccc(CCOc2ccc(CC3SC(=O)NC3=O)cc2)nc1 (stereo unspecified)
inactive: [1] | [3] | [4] | [5] | [6] | [7] | [8] | [9] | [10]

Cc1oc(-c2ccccc2)nc1CCOc1ccc(C[C@H](Nc2ccccc2C(=O)c2ccccc2)C(=O)O)cc1
active: [1] 29.9 µM | [4] 34.6 µM | [5] 30.8 µM | [6] 4.87 µM | [7] 32.4 µM | [8] 31.8 µM
inactive: [3] | [9] | [10]

CCCCCCCCCCCCN1CCCC1=O
active: [8] 32.7 µM
inactive: [1] | [3] | [4] | [5] | [6] | [7] | [9] | [10]

N#C[C@@H]1CC(F)(F)CN1C(=O)CNC1CC2CCC(C1)N2c1ncccn1 (stereo partly specified)
inactive: [1] | [3] | [4] | [5] | [6] | [7] | [8] | [9] | [10]

CCOC(=O)CC(O)(CC(=O)OCC)C(=O)OCC
inactive: [1] | [3] | [4] | [5] | [6] | [7] | [8] | [9] | [10]

CC(C)(C)c1cccc(C(C)(C)C)c1O
inactive: [1] | [3] | [4] | [5] | [6] | [7] | [8] | [9] | [10]

FC(F)(I)C(F)(F)C(F)(F)C(F)(F)C(F)(F)C(F)(F)I
active: [1] 35.9 µM [middle of 5 runs] | [3] 30 µM [middle of 5 runs] | [5] 25.9 µM [middle of 5 runs] | [6] 22 µM [middle of 5 runs] | [7] 21.6 µM [middle of 5 runs] | [8] 13.6 µM [middle of 5 runs] | [9] 29.7 µM [middle of 5 runs] | [10] 17 µM [middle of 5 runs]

c1ccc2c(c1)Cc1ccccc1-2
inactive: [1] | [3] | [4] | [5] | [6] | [7] | [8] | [9] | [10]

COC(=O)CCCCC(=O)OC
inactive: [1] | [3] | [4] | [5] | [6] | [7] | [8] | [9] | [10]

CCCCCCCCCCCCc1ccccc1S(=O)(=O)O
inactive: [1] | [3] | [4] | [5] | [6] | [7] | [8] | [9] | [10]

CCCCCCCCC(=O)O
inactive: [1] | [3] | [4] | [5] | [6] | [7] | [8] | [9] | [10]

CC1=C(/C=C/C(C)=C/C=C/C(C)=C/C(=O)O)C(C)(C)CCC1
active: [1] 2.7 µM | [4] 26.3 µM | [8] 20 µM
inactive: [3] | [5] | [6] | [7] | [9] | [10]

CC(C)(C)c1cc(C(C)(C)C)c(O)c(C(C)(C)C)c1
inactive: [1] | [3] | [4] | [5] | [7] | [8] | [9] | [10]
active: [6] 11.8 µM

c1ccc2c(c1)ccc1ccccc12
inactive: [1] | [3] | [4] | [5] | [6] | [7] | [8] | [9] | [10]

ClC1=C(Cl)C(Cl)(Cl)C(Cl)=C1Cl
active: [1] 5.48 µM | [3] 9.09 µM | [4] 4.27 µM | [5] 6.59 µM | [6] 5.87 µM | [7] 7.68 µM | [8] 2.76 µM | [9] 7.3 µM | [10] 6.33 µM

COCC(C)O (stereo unspecified)
inactive: [1] | [3] | [4] | [5] | [6] | [7] | [8] | [9] | [10]

CC[C@H](c1ccc(O)cc1)[C@@H](CC)c1ccc(O)cc1
inactive: [1] | [3] | [4] | [5] | [6] | [7] | [9] | [10]
active: [8] 20 µM

OC1CCC(C2CCCCC2)CC1 (stereo unspecified)
inactive: [1] | [3] | [4] | [5] | [6] | [7] | [8] | [9] | [10]

COCC(C)OCC(C)O (stereo unspecified)
inactive: [1] | [3] | [4] | [5] | [6] | [7] | [8] | [9] | [10]

c1ccc2cc3c(ccc4ccccc43)cc2c1
active: [8] 3.12 µM
inactive: [1] | [3] | [4] | [5] | [6] | [7] | [9] | [10]

Cc1cc(C)c(O)c(C)c1
inactive: [1] | [3] | [4] | [5] | [6] | [7] | [8] | [9] | [10]

CCc1nn(C2CCCCC2)c2cc(C3(C#N)CCC(C(=O)O)CC3)ccc12 (stereo unspecified)
active: [1] 11.1 µM | [4] 4.52 µM | [5] 0.657 µM | [6] 1.47 µM | [7] 7.23 µM | [8] 4.09 µM | [9] 13.1 µM
inactive: [3] | [10]

CCC(C)(C)C1CCC(O)CC1 (stereo unspecified)
inactive: [1] | [3] | [4] | [5] | [6] | [7] | [8] | [9] | [10]
